Screening data as filed in PubChem BioAssay.
RXFP1 agonist: qHTS Assay for Agonists of the Relaxin Receptor RXFP1; Relaxin receptor 1 (Homo sapiens), Q9HBX9; AID 2676, 2010; 0.3% of 370,000 active; HEK293T-RXFP1 cAMP TR-FRET, 30 min; response scale: percent of porcine relaxin response, buffer zero; Potency, µM (titrated, usually from 57.5 µM), for inactives: at the highest dose activation, hits mostly activators; further: potency means the concentration at half of the fitted maximal effect; on the % scale 0 is the no-effect control and ±100 the full control effect; nearly all actives have a fitted effect of over 60% in size
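HEK293 cells stably expressing RXFP1, treated 30 min at 37C with compounds plus PDE4 inhibitor Ro 20174; cAMP measured by HTRF TR-FRET. Normalized to buffer and 29 nM porcine relaxin; EC50 by Hill fit.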
S-ASM inh: Inhibitors of Secretory Acid Sphingomyelinase (S-ASM): qHTS | 0.006% of 340,000 active | placental ASM, HMU-PC fluorogenic substrate, 60 min | Potency, µM (titrated, usually from 57.5 µM), for inactives: top-dose activity change, negative = inhibition, actives largely listed as inhibitors | AID 504937, 2011; further: potency means the concentration at half of the fitted maximal effect
Target sequence (P17405 47-631 limits assumed): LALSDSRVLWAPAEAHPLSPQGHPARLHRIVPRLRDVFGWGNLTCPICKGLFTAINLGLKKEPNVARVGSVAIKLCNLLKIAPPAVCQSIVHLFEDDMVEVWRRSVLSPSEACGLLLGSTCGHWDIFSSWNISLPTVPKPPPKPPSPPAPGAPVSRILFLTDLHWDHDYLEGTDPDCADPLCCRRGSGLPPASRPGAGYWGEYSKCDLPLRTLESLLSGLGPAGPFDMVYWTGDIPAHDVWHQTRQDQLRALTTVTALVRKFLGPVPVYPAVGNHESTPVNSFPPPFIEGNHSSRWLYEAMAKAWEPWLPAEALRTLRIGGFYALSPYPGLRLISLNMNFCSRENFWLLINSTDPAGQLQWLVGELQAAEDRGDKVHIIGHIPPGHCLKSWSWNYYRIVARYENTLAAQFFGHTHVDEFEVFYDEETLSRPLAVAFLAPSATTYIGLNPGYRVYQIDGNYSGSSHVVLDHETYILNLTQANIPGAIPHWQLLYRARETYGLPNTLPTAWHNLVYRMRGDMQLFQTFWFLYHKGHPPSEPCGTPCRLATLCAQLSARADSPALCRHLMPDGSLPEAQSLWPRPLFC
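Fluorogenic HMU-PC substrate (9 uM final) is turned over by placental ASM in 60 min at 37 C after a 10 min compound preincubation. Reaction ended by alkaline stop (pH 10), with fluorescence read at 386/447 nm.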
RXFP1 antagonist: qHTS Assay for Antagonists of the Relaxin Receptor RXFP1 | Relaxin receptor 1 (Homo sapiens), Q9HBX9 | HEK293-RXFP1, relaxin-stimulated cAMP HTRF, 30 min; active compounds read low | activity change, negative = inhibition, % at 57.5 µM | 0.59% of 350,000 active | AID 1259400, 2018;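 active means activity change of -60% or lower, but not beyond a set lower limit; inconclusive means change between -60% and -40%, or beyond the set limit; inactive means change above -40%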; further: on the % scale 0 is the no-effect control and ±100 the full control effect
ERG-DNA inh: qHTS for Small Molecule Inhibitors of the ERG Ets/DNA interaction; Potency, µM (series often up to 76.9 µM), for inactives: at the top dose FP activity, negative = inhibition, hits mostly inhibitors; 0.028% of 370,000 active; AID 624246, 2012; fluorescence polarization, His-ERG Ets domain / labelled DNA; active means well fitted inhibition curve with a large enough effect in the polarisation, with a control signal flat; inconclusive means small, poorly fitted or top-dose-only effect, or effect the other way, or a change in a side signal; inactive means no such curve, though single readings can be large or run the other way; the % refers to the polarisation;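 further: polarization taken with two DNA probes labelled with fluorescein and Texas red; potency means the concentration at half of the fitted maximal effect; % of control where 0% means no effect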
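His-tagged ERG Ets domain (1 uM in the protein solution; 300mM KCl, 50mM Tris-HCl, 1mM EDTA, 1mM DTT, pH 7.5) received compound, then a probe mix of 5 nM fluorescein-DNA and 100nM Texas-615-DNA. Fluorescence polarization was read for both dyes.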
Mito fusion yeast: qHTS Assay for Small Molecule Inhibitors of Mitochondrial Division or Activators of Mitochondrial Fusion; Potency, µM (top dose mostly 46.1 µM), without a hit: top-dose growth rescue (activation), usual class: activators; 0.23% of 320,000 active; S. cerevisiae fusion-defective mutant growth rescue, CellTiterGlo 48 h; AID 485298, 2010; further: potency means the concentration at half of the fitted maximal effect; % of control where 0% means no effect; nearly all actives have a fitted effect of over 45% in size
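Growth-rescue viability read-out: after 48 h at the non-permissive 37C in glycerol/ethanol YPEG, yeast mitochondrial fusion mutants are measured by CellTiterGlo luminescence; compounds (23 nl pinned per well) restoring growth score as division inhibitors or fusion activators.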
miR-21 reporter: qHTS Assay for Modulators of miRNAs and/orActivators of miR-21 | HeLa miR-21 FLuc reporter, luciferase, 48 h | Potency, µM (top dose mostly 38.3 µM), inactives show at the top dose activity change, positive = activation, actives largely listed as activators | 340,000 tested, under 10 active;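 further: % of control where 0% means no effect; miR-21 action dims this reporter so a rising signal means less miR-21 action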
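Compounds were titrated across several concentrations (up to approximately 40 uM) and incubated 48 hours with HeLa miR-21-FLuc reporter cells (miR-21 target sequence downstream of FLuc, endogenous miR-21). Readout was firefly luciferase luminescence after lytic detection reagent.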
* hit, by the source's call; i = inactive; ? = inconclusive; . = no result shown; ! = not active in a repeat. In the library only some 0.72% were active in any assay of this set; here they are far more common. Unless noted, the call rests on the fitted dose curve; in most records, active means well fitted curve in the direction sought with a large enough effect; inconclusive means small, poorly fitted or top-dose-only effect, or another doubt; inactive means no such curve, though single readings can be large; an effect the other way counts as inactive or inconclusive.

SMILES	RXFP1 agonist	S-ASM inh	RXFP1 antagonist	ERG-DNA inh	Mito fusion yeast	miR-21 reporter
O=C(Nc1nc(-c2ccncc2)cs1)C1c2ccccc2Oc2ccccc21	-0.7%	-11.9%	?	9.4%	11.2µM*	-0.8%
CSc1ncc(CN2CCCC(C(=O)c3ccc(C(C)(C)C)cc3)C2)cn1 (stereo unspecified)	2.2%	1.3%	-15.5	-11.4%	12.6µM*	-36.8%
CCOCCCn1c(=S)[nH]c2cc(C(=O)NCC(OC)OC)ccc2c1=O	-2.8%	1.9%	-65.8*	-0.9%	?	1.1%
Cc1ccc(S(=O)(=O)NCCC(=O)N2CCN(S(=O)(=O)c3ccccc3)CC2)cc1C	0.8%	2.7%	-2.4	-3.0%	2.1%	.
COc1ccc(-c2csc(N(CCCN(C)C)C(=O)c3ccc(C)cc3)n2)cc1	1.3%	-1.8%	-3.3	-1.2%	-10.5%	28.5%
O=C(c1ccccc1F)N1c2nc(-c3ccco3)nn2C2(CCCCC2)[C@@H]2CCCC[C@@H]21	-1.0%	.	-65.5*	-6.0%	.	5.7%
COc1cccc(C(=O)NCC(c2cccs2)N2CCc3ccccc32)c1 (stereo unspecified)	0.4%	-10.3%	-13.5	-7.9%	15.8µM*	.
Cc1cc(C(=O)CSc2nc3ccccc3c(=O)n2C)c(C)n1Cc1ccc2c(c1)OCO2	20µM*	-3.7%	-20.5	10.5%	3.1%	2.0%
CCOc1cccc(CNc2ccc(O)cc2)c1OCc1ccccc1Cl	-3.2%	-9.8%	-88.9*!	?	8.7%	?
O=C(c1cc(C2CC2)nn1-c1ccccc1)N1CCN(Cc2ccc(Cl)cc2)CC1	1.4%	-4.1%	-3.0	-3.3%	20µM*	.
Cc1ccc(C(CNC(=O)Nc2ccc(Cl)cc2)N2CCN(C)CC2)cc1 (stereo unspecified)	-2.7%	-0.1%	-84.1*	-13.3%	1.1%	-7.3%
CN1N=C(C(N)=O)CCC1=O	.	.	-2.8	.	.	.
Cc1nc2ccccn2c(=O)c1CCN1CCC(C(=O)c2ccc(F)cc2)CC1	1.3%	4.6%	18.7	47.2%	11.3%	0.2%
O=C(c1ccc(F)cc1)N1c2nc(-c3ccco3)nn2C2(CCCCC2)[C@@H]2CCCC[C@@H]21	2.9%	.	-70.9*	0.4%	.	1.1%
COc1cc(NS(=O)(=O)c2ccc(N)cc2)nc(C)n1	.	.	-10.0	.	.	.
COc1ccc2oc(=O)c(-c3csc(Nc4ccc(O)cc4)n3)cc2c1	-2.6%	-20.7%	-39.3	?	15.8µM*	-43.9%
COC(=O)c1ccc2nc(NC(=O)C(C)(C)C)sc2c1	-0.4%	7.5%	-84.5*	9.7%	12.1%	?
CC(C)(C)c1ccc(C(=O)Nc2ccc(F)cc2)s1	31.6µM*	-5.2%	?	0.5%	2.0%	-15.9%
O=C(CCNC(=O)N1CC(=O)Nc2ccccc21)Nc1cccc(Cl)c1	2.3%	2.4%	-11.0	-14.7%	-0.6%	0.0%
O=C1c2cccc3c(O)ccc(c23)C(=O)N1Cc1ccccc1	6.8%	-3.0%	-0.2	?	17.8µM*	-4.2%
CCOc1ccc(Nc2cc(C)nc3ccc(C)cc23)cc1	.	-1.6%	-31.0	6.1%	.	.
O=C(NCCC1=CCCCC1)c1ccc2c(c1)N(Cc1cccc(Cl)c1)C(=O)c1ccccc1S2=O (stereo unspecified)	-0.9%	.	0.8	-5.4%	.	1.8%
COC(=O)c1cc(Br)c(=O)n(-c2ccccn2)c1	6.5%	-3.3%	-3.1	-0.8%	2.7%	-4.5%
COc1ccc(-c2csc(N(CCCN(C)C)C(=O)c3ccc(C(C)(C)C)cc3)n2)cc1	-0.4%	-8.0%	-65.1*	6.3%	-12.1%	2.8%
O=C(CCNC(=O)N1CC(=O)Nc2ccccc21)NCc1cccc(Cl)c1	0.4%	-1.1%	-92.3*	-7.6%	-4.6%	0.6%
SMILES	RXFP1 agonist	S-ASM inh	RXFP1 antagonist	ERG-DNA inh	Mito fusion yeast	miR-21 reporter
COc1ccccc1N1CCN(CC(O)COc2ccc(C)cc2C(C)(C)C)CC1 (stereo unspecified)	5.7%	.	-82.9*	1.8%	.	9.2%
O=C(Nc1nc(-c2ccco2)c(-c2ccco2)s1)c1ccc(F)cc1F	-0.5%	-0.5%	?	13.1%	-7.7%	.
Cc1ccccc1OCC(=O)Nc1ccc2nc(SCC(=O)N3CCOCC3)sc2c1	3.3%	.	?	-3.2%	.	20.9%
COCCn1c(C)c(C)c(S(=O)(=O)c2ccccc2)c1N	-1.8%	13.2%	5.0	35.5µM*	-7.3%	0.1%
COCCN(C(=O)c1cc(-c2ccncc2)nc2ccccc12)c1c(N)n(CC(C)C)c(=O)[nH]c1=O	1.0%	2.4%	-7.1	3.5%	5.2%	.
CN(C)CCCNC(=S)NCC(c1ccc(Cl)cc1Cl)c1c[nH]c2ccccc12 (stereo unspecified)	2.1%	-5.5%	-60.6*	-1.8%	-25.5%	?
CN1CCN(C(CNC(=O)Nc2ccc(Cl)cc2)c2ccc(F)cc2)CC1 (stereo unspecified)	1.6%	1.7%	11.3	5.4%	-14.8%	-11.9%
COc1ccccc1NS(=O)(=O)c1ccc2oc(SCc3ccc(F)cc3)nc2c1	-1.3%	-2.9%	-19.1	-3.9%	2.7%	15.2%
COc1ccccc1N1CCN(C(=O)CN2C(=O)COc3ccc(S(=O)(=O)N4CCC(C)CC4)cc32)CC1	-0.2%	.	.	-1.5%	.	1.2%
CCCC(=O)Nc1c2c(nc3ccccc13)N(c1ccccc1)CC2	6.0%	i	-21.2	0.3%	-7.9%	-1.4%
CCc1ccccc1NC(=O)N1CC(C)Sc2ccccc21 (stereo unspecified)	0.4%	.	-9.0	3.6%	.	5.0%
O=C(NCCCCCCNC(=O)c1cncc(O)c1)c1cncc(O)c1	3.6%	-0.6%	-5.9	-5.8%	7.94µM*	0.3%
CCc1ccc(NC(=O)C2CCN(S(=O)(=O)c3c(C)noc3/C=C/N(C)C)CC2)cc1	1.9%	-4.1%	-61.8*	-0.6%	0.3%	0.3%
NS(=O)(=O)c1ccc(-c2ccc(/C=C3\C(=O)Nc4ccccc43)o2)cc1	0.6%	.	.	.	0.0%	-11.5%
CCc1ccc(CN(C)CC(=O)Nc2ccc3c(c2)CCC3)cc1	-0.7%	-0.6%	-5.1	0.6%	4.5%	-6.7%
